Assay outcomes as filed in PubChem BioAssay.
This is a sample that favours compounds with a hit; in the whole collection about 12% have one here.
Shiga inhibitor: Shiga toxin inhibition; Vero cells, Shiga toxin protein synthesis inhibition reporter; inhibition, % at 38.7 µM; 9.2% of 290,000 active; AID 2315; in the data active = inhibition mostly above about 28%, no sharp cut-off; inactive = mostly below about 43%; note: 0% is about no effect
Sm TGR inh: S. mansoni TGR enzyme inhibition; Q962Y6; purified TGR, DTNB reduction, TNB absorbance 405 nm; Potency, µM (top dose mostly 114 µM), for the others: at the highest dose activity change, negative = inhibition, hits mostly inhibitors; 3% of 360,000 active; active = well fitted inhibition curve with a large enough effect; inconclusive = small, poorly fitted or top-dose-only effect; inactive = no such curve, though single readings can be large or run the other way; note: potency is the fitted concentration of half-maximal effect; % is set by controls: 0 for no effect and ±100 for the full control effect; nearly all actives have a fitted effect of over 60% in size
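TGR 20 nM + NADPH 100 uM (dispensed conc.), cpd preinc 15 min RT; start with NADPH (500 uM addition) then DTNB (15 mM addition). Kinetic TNB absorbance, 405 nm filter. Four-parameter Hill fit across titration.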
FMDV antiviral: antivirals against foot and mouth disease virus; Potency, µM (doses to about 57.9 µM), for inactives: top-dose activity change, negative = inhibition, actives largely listed as inhibitors; 1.2% of 410,000 active; FMDV antiviral cell-based qHTS; calls by dose curve; tested in HEK293T cells; note: read-out not given here; potency is the fitted concentration of half-maximal effect; % is set by controls: 0 for no effect and ±100 for the full control effect; nearly all actives have a fitted effect of over 45% in size
Cycloheximide cs: counter-screen hit for Shiga toxin inhibitors, cycloheximide | cell reporter, cycloheximide protein synthesis inhibition counterscreen | max response, % | 12% of 300,000 active; in the data active = max response mostly above about 13%, no sharp cut-off; inactive = mostly below about 14%; note: read at 38.3 µM for the half of the compounds with a filed dose; 0% is about no effect
An asterisk follows results filed as active; ? = inconclusive; . = no result shown; + = active, no number; [ ] = dose if it differs, or a comment.

SMILES | Shiga inhibitor | Sm TGR inh | FMDV antiviral | Cycloheximide cs
CCOc1ccc(Oc2ccc(Cl)cc2N)cc1 | 29* | -10% | 15% | 24*
Cc1cccc(-c2noc(-c3ccc(NCc4cccnc4)c([N+](=O)[O-])c3)n2)c1 | . | 0% | -12% | .
Cc1nn(-c2ccccc2)c(N)c1N=Nc1cccc(S(=O)(=O)N2CCOCC2)c1 | -3 | 10% | -18% | 2
O=C(Nc1cccnc1)c1ccc(N2CCCC2)c([N+](=O)[O-])c1 | 48 | -29% | 44% | 29*
COc1ccc(SCCN2CCN(C)CCC2=O)cc1 | 44 | -6% | -8% | 7
CCc1nnc(NC(=O)c2cc(=O)c3cc(C)c(C)cc3o2)s1 | . | 0% | -16% | .
CC(C)c1ccc(NC(=S)NN2CCOCC2)cc1 | 48* | -32% | 75% | 23*
COc1ccc2nc(SCC(=O)N3CCCCCC3)c(C#N)cc2c1 | 87* | -33% | 17% | 15*
Cc1ccc(NC(=O)CN(Cc2ccco2)Cc2ccccc2O)cc1C | 59* | -9% | 6% | 26*
COc1ccc(NC(=O)n2ncc3c(C)cccc32)cc1 | 128* | 4% | 45% | 59*
C(=C\c1ccccn1)/c1ccncc1 | 78* | 0% | 0% | 21*
COc1cccc(/C=C/c2ccc3cccc(O)c3n2)c1 | 121* | 3% | -24% | 47*
Cc1ccc2nc(NC(=O)C3CCCN(S(=O)(=O)c4cnc[nH]4)C3)sc2c1 (stereo not drawn) | + | -15% | 23% | 43*
COc1ccc(C(=O)Nc2cccc(-c3cn4ccsc4n3)c2)cc1OC | . | 3% | 6% | .
CC(C)c1ccc(OCC(=O)NC2CCCC2)cc1 | 63* | 4% | 6% | 34*
CCCN(c1ccccc1CC)S(=O)(=O)c1ccc2c(c1)CC(C)N2C(=O)C1CC1 (stereo not drawn) | . | 4% | ? | .
CC[C@H](C)[C@H](NC(=O)[C@H](CC(=O)O)NC(=O)[C@H](CC(C)C)NC(=O)[C@H](NC(C)=O)C(c1ccccc1)c1ccccc1)C(=O)N[C@H](C(=O)N[C@@H](Cc1c[nH]c2ccccc12)C(=O)O)[C@@H](C)CC | -18 | . | . | -1
Cc1ccc(-n2nc(CO)c(C(=O)NCCCCc3ccccc3)n2)cc1 | . | 2% | -9% | .
CCOc1ccc(C(C(=O)NCC2CCCO2)N(C(=O)c2snc(C(N)=O)c2N)c2ccc(F)cc2)cc1 (stereo not drawn) | -6 | 2% | -14% | -2
Cc1ccc(-n2ncc3c(N4CCCCC4)ncnc32)cc1 | . | 3% | ? | .
COc1ccnc(CSC(N)=Nc2ccccc2C(F)(F)F)c1 | 22* | -1% | -8% | 15
C=C1CCN(C(CC(C)C)C(=O)NCCCc2ccccc2)S(=O)(=O)c2ccccc21 (stereo not drawn) | -5 | . | . | 10
CC(=O)NC(NC(=S)Nc1ccc(N=Nc2ccccc2C)cc1C)C(Cl)(Cl)Cl (stereo not drawn) | 114* | 1% | 20% | 29*
C/C(=N\NS(=O)(=O)c1ccc(C)c([N+](=O)[O-])c1)c1cc2ccccc2o1 | 17 | -3% | 31% | -2
COc1ccc(OCc2cc(C(=O)N(Cc3nccn3C)C(C)C)no2)c2ccccc12 | 47* | -26% | 24% | 43*
SMILES | Shiga inhibitor | Sm TGR inh | FMDV antiviral | Cycloheximide cs
O=C(O)CCC(=O)OC[C@@H](NC(=O)C(Cl)Cl)C(O)c1ccc([N+](=O)[O-])cc1 (stereo partly drawn) | . | . | -23% | .
O=C(Nc1nc(-c2ccc(F)cc2)cs1)C1CCN(C(=O)c2ccc(F)cc2)CC1 | . | -7% | 11µM* | .
CNC(=O)c1[nH]cnc1C(=O)Nc1ccc(C)cc1 | 9 | -7% | 30% | 9
Cn1c(-c2ccc(F)cc2)cnc1SCC(=O)Nc1ccccc1N1CCOCC1 | 56* | 1% | -17% | 27*
COCC1CCCN(Cc2ccc3c(c2)CN(C(=O)c2cnn(C(C)C)c2)CCO3)C1 (stereo not drawn) | . | . | -11% | .
COc1ccc(NC(=O)Nc2cccc(C)n2)c(OC)c1 | 39* | 9% | 21% | 33*
COc1cccc(-n2c(=O)c3c(C)c(C)sc3n(Cc3ccccc3C#N)c2=O)c1 | . | 4% | 1% | .
COc1ccc(N2CC(NC(=O)C3CCCC3)CC2=O)cc1OC (stereo not drawn) | . | -9% | -18% | .
COC(=O)C1=COC(C)C2CN3CCc4c([nH]c5cc(OC)c(OC)cc45)C3CC12 (stereo not drawn) | -10 | 20µM* | -14% | -2
CCSc1nc2c(c(=O)[nH]c(=O)n2C)n1CC(O)COc1ccccc1C (stereo not drawn) | -6 | -15% | 20µM* | -5
CCOc1ccc(-c2ccc(CO)o2)cc1N | . | -1% | 28% | .
Cc1ccc(S(=O)(=O)c2c(O)cc(C)c(NS(=O)(=O)c3ccc(Br)cc3)c2C)cc1 | . | -2% | 31% | .
COc1cccc(/C=C(/C#N)c2nc3ccccc3[nH]2)c1OC(C)C(=O)O (stereo not drawn) | 58* | -19% | -5% | 26*
CCOc1ccc(S(=O)(=O)NCCC(=O)NCCc2ccc(OCC)c(OCC)c2)cc1 | . | 3.2µM* | -17% | .
O=C(Nc1ccc2c(c1)OCO2)C1CC1 | . | -3% | 43% | .
CCc1nnc(NC(=O)C2CCCO2)s1 (stereo not drawn) | 27 | 8%[57.1 µM] | 4% | 17*
O=C(N/N=C/c1ccccc1O)c1ccncc1 | . | 1% | 21% | .
CCC(CC)C(=O)N1c2ccccc2C(C)(c2ccccc2)CC1(C)C (stereo not drawn) | . | 13% | ? | .
Oc1cc(-c2nc3ccccc3s2)cc2c1OCCN(Cc1cn[nH]c1-c1ccc(Cl)cc1)C2 | . | . | 10% | .
CCCCNC(=O)CSc1nc(-c2ccc(OC)cc2)cc(C(F)(F)F)n1 | . | 11% | -22% | .
Cn1cnc([N+](=O)[O-])c1Sc1nnc(-c2cccnc2)n1C | -6 | 0.45µM* | ? | 1
C=CC[C@@H](CC(=O)N(CCO)Cc1ccccc1)C(=O)NC[C@H](OC(=O)[C@@H](CC=C)Cc1ccc(F)cc1)c1ccccc1 | . | . | 14µM* | .
O=C(O)c1cc(N=Nc2ccc(-c3ccc(N=Nc4ccc(O)c(C(=O)O)c4)cc3)cc2)ccc1O | 26* | . | . | 12
CCOc1ccccc1NC(=O)c1ccccc1-c1nc(-c2ccccc2)no1 | 37 | 2% | 0% | 27*
CC(=O)NCC(=O)NCC1Cc2cc(C)cc(-c3ccccn3)c2O1 (stereo not drawn) | . | . | -5% | .
CCOCCCNC(=O)/C(C#N)=C/c1ccc([N+](=O)[O-])o1 | 29 | 8.9µM* | 32µM* | 14
